Screen size: about 69,000 compounds; about 8,600 (12%) showed an effect of 50% or more. The list comes from a sample in which strong results are over-represented; it also holds similar structures and randomly drawn compounds.
Test system: Plasmodium berghei
Assay: Screen against P. berghei liver stage (PbLuc), transformed with Luciferase, at 10uM
Assay type: functional, HepG2
Conditions: tested at 10 uM

Row | SMILES | INHIBITION [%]
1 | O=C(c1cccnc1)N1CCC2(CC1)CNc1c(F)cccc12 | 40.5
2 | COCCN1CCN(c2ccc3ccc(C(=O)NC4CC4)cn23)CC1 | 18.6
3 | CNC(=O)c1ccc(Cn2ccnc2S(C)(=O)=O)cc1 | 20.5
4 | CC(C)N1CCCC(c2cc(C(F)(F)F)nc3nccn23)C1 (stereo not given) | 3.03
5 | CN(Cc1cc(C(C)(C)C)n[nH]1)C(=O)CCC(=O)NC1CCCC1 | 32.1
6 | Cc1cc(C)n(C2CCCN(C(=O)c3cccc(F)c3F)C2)n1 (stereo not given) | 33
7 | Cc1ccc(C(=O)N2CCC3(CC2)C(=O)NCCN3C)cc1O | 4.64
8 | CS(=O)(=O)N[C@H]1CCO[C@]2(CCN(CC3CCOCC3)C2)C1 | -44.4
9 | CC1c2ccsc2CCN1Cc1cc2c(cc1O)OCO2 (stereo not given) | 18.2
10 | CCS(=O)(=O)N1CCC[C@]2(C(=O)N(C)C)CN(c3ccccn3)C[C@@H]2C1 | 4.92
11 | O=C(c1cccnc1N1CCCC1)N1CCOC(c2ccccc2)C1 (stereo not given) | -30.2
12 | CNc1nc(N2CCC3(CCCNC3=O)C2)nc2c1CCC2 (stereo not given) | -7.17
13 | Cc1nc(Nc2ncccn2)cc(C2CCCN2Cc2ncc[nH]2)n1 (stereo not given) | 18.9
14 | CN1CC(=O)N(C2CCNCC2)Cc2c(NCC(C)(C)C)ncnc21 | 47.4
15 | Cc1cc2ccncc2n1CC1(O)CCN(C(=O)c2ccccn2)CC1 | 18.3
16 | COc1ccc(CCC(=O)Nc2ccc3ncn(C)c(=O)c3c2)cc1 | 22.3
17 | CCS(=O)(=O)c1ncc(CN2CCSCC2)n1CCc1ccccc1 | 58.9
18 | Cc1nc2ccc(C(=O)N3CC[C@H](O)[C@@H](N4CCOCC4)CC3)cc2[nH]1 | -5.71
19 | CCc1nnc2n1CCN(Cc1ncc(-c3ccc(F)cc3)o1)C2 | -3.235
20 | Cc1nc(C2CCCN2CCCS(N)(=O)=O)no1 (stereo not given) | 22.5
21 | COc1ccc(NC(=O)NCc2ccnc(N(C)C)c2)cn1 | -15.1
22 | CN(C)CCn1c2c(ccc1=O)CCN(Cc1ccncc1)CC2 | -7.24
23 | O=C(NCC1CC1)[C@H]1CC[C@@H]2[C@@H](CCN2Cc2nccs2)O1 | 46.1
24 | CN(C)C(=O)N1C[C@H]2CN(Cc3cccc(F)c3)C(=O)[C@H]2C1 | 33
25 | CS(=O)(=O)N1CCCCC12CCCN(Cc1nccs1)C2 (stereo not given) | 60.3
26 | O=C(c1ccccc1OC1CCCC1)N1CCCC(n2cncn2)C1 (stereo not given) | 49.8
27 | Cc1ccc(CN2CC[C@H]3OCC[C@@H](C(=O)NCC4CC4)[C@@H]3C2)s1 | 5.96

Row | SMILES | INHIBITION [%]
28 | COCCN(C)C[C@@H]1CN(C(=O)c2ccc(SC)cc2)C[C@@H]1CO | 19.4
29 | Fc1ccc(N2CCC3(CC2)CC(OCc2cccnc2)CO3)cc1 (stereo not given) | 33.4
30 | Fc1ccc(CN2CCn3cc(Cn4cccn4)nc3C2)cc1 | -53.6
31 | NC(=O)c1ccc(NC2CCOC3(CCCC3)C2)nn1 (stereo not given) | 7.18
32 | Cc1nn(-c2ccccc2)c(C)c1CN1CCNCC1 | 40.9
33 | Clc1ccccc1CN1CCc2nc(C3CCCNC3)ncc2C1 (stereo not given) | 6.32
34 | CC(C)CS(=O)(=O)N1CCC2(CC1)CCn1c(-c3cnn(C)c3)cnc12 | 5.41
35 | CCOCC1CN(CCN(C)C)Cc2cnn(CC3CCCC3)c21 (stereo not given) | 41.2
36 | CCN1CCN(c2ncnc3c2CCN(C(=O)C2CC2)C3)CC1 | 61.1
37 | Cc1cc(CN2CCCC2c2noc(C3CC3)n2)c2ccccc2n1 (stereo not given) | 64.5
38 | N#Cc1ccc(CC(=O)N2CCC(Nc3cccnn3)CC2)cc1 | -3.7
39 | Cc1nc2c(c(NC3CC3)n1)CCN(C(=O)CCO)CC2 | 56.7
40 | COc1cc(C2CC(=O)Oc3cc(C)[nH]c(=O)c32)ccc1OCC(=O)O (stereo not given) | 13.1
41 | O=C(N1CCOCC1)N1CCCC(c2ncncc2-c2ccncc2)C1 (stereo not given) | 5.11
42 | CC(C)c1cc(C2CCN(C(=O)Cn3cnnn3)CC2)[nH]n1 | 35.1
43 | COCCN1CCN(C(=O)N2CCCC2)Cc2ccc(C)nc21 | 62.5
44 | CCn1cnnc1C1CCN(C(=O)c2cc3c(s2)CCC3)CC1 | 61.3
45 | Cc1ccc(Cl)cc1-n1nnnc1C1(N2CCCC2)CCCCC1 | 63.9
46 | O=C(NCc1ccccc1-n1cccn1)N1CCC(N2CCCC2)C1 (stereo not given) | 17.4
47 | CN(Cc1ccncn1)C(=O)CCC(=O)NC1CCCC1 | 39.4
48 | CN1CCO[C@@H]2CN(C(=O)NCc3cccc(F)c3)CC[C@@H]2C1 | 17.7
49 | Cc1nc(O)cc(C2CCN(Cc3ccc(F)c(F)c3)C2)n1 (stereo not given) | 30.8
50 | CCCc1nc(N2CCCCC2)c2c(n1)c(C)nn2CC | 11.7
51 | CN1CCOC[C@H]1c1nc(C(C)(C)C)c[nH]1 | 50.2
52 | CN(Cc1ccccn1)C(=O)c1nn(C)c2c1CCN(CC1CC1)C2 | 48.2
53 | Nc1ccc(C(=O)N2CCC(Oc3cccc(C(F)(F)F)c3)CC2)cn1 | 29.8
54 | COCCNC(=O)c1ccc2c(=O)n3c(nc2c1)CCCCCC3 | 55.4

Row | SMILES | INHIBITION [%]
55 | CC[C@H](C)Nc1ncc(-c2cccc(NC(=O)CNC)c2)cn1 | -21.1
56 | CC1CN(CC(=O)NC(=O)NCc2ccccc2)CCO1 (stereo not given) | 5.53
57 | CCN(CC)C(=O)CNC(=O)N1CCC(c2ccc(OC)cc2)C1 (stereo not given) | 21.7
58 | NC(=O)N1CC[C@@H]2O[C@@H](COCC(=O)N3CCCC3)CC[C@@H]21 | 15.4
59 | Cn1ncc(NC(=O)c2noc3c2CCCC3)c1C(N)=O | 2.6
60 | COCCCNc1nccc(-c2c[nH][nH]c2=O)n1 | 15.2
61 | CCC(=O)N1CCC(NCc2cc(C(F)(F)F)ccc2Cl)C1 (stereo not given) | 42.6
62 | O=S(=O)(CCNC1CCc2ncnn2C1)c1ccccc1 (stereo not given) | 20.6
63 | c1cc(CN2C[C@H](OCC3CCOCC3)[C@H]3COC[C@H]32)co1 | 57.3
64 | Cc1ncc2c(c1CNC(=O)C1(c3ccc(F)cc3)CC1)CCNC2 | 61.9
65 | CCC(C)NC(=O)CCn1ccc(C)n1 (stereo not given) | -5.77
66 | CCOc1ncccc1NC(=O)N1CCCC(CNC(N)=O)C1 (stereo not given) | 22.8
67 | Cc1noc(C)c1CN1CCC[C@]2(C[C@@H](Oc3ccccn3)CO2)C1 | 87
68 | COc1cccc2c1OCC(C(=O)NCCc1nc3c(s1)CCC3)C2 (stereo not given) | 40.6
69 | CCCOC(C)C(=O)NCc1cc2n(n1)CCCN(C1CCCCC1)C2 (stereo not given) | 14.8
70 | CC(C)c1n[nH]c(C(=O)Nc2cc[nH]n2)c1Br | 55.9
71 | Cn1ccnc1SCC(=O)NCc1ccc2c(c1)CCC(=O)N2 | 34.2
72 | CC(C)CNS(=O)(=O)c1ccc(C(=O)N(C)CCc2cn[nH]c2)cc1 | -12.4
73 | CSc1ccc(C(CNC(=O)C2CC2)N2CCc3sccc3C2)cc1 (stereo not given) | 19.7
74 | CC(C)N1CCN(C(=O)c2ccc(Cn3ccccc3=O)o2)CC1 | 14.115
75 | Cc1cccn2c(CNC(C)CO)cnc12 (stereo not given) | 24.7
76 | Cc1cccc(N2CCN(CCC(=O)NCc3ccc(C)s3)CC2)c1 | 71.2
77 | CC(=O)Nc1ccc(-c2ccccc2NC(=O)CN)cc1 | -17.7
78 | Cn1cc(CCNC(=O)c2cc3ccccc3nc2N2CCCC2)cn1 | 59.4
79 | Cc1cc(C)n(CC2CCCN2C(=O)c2c[nH]c(=O)c(Cl)c2)n1 (stereo not given) | 21
80 | CCN(CC1CCOC1)C(=O)c1ccn(-c2ccc(OC)cc2)n1 (stereo not given) | -2.48
81 | O=C(COCc1ccccc1)N1CCCn2cncc2C1 | 14.5

Row | SMILES | INHIBITION [%]
82 | CCCOc1cc(C)ccc1NC(=O)NCCNC(C)=O | 1.06
83 | OCCc1ccccc1-n1ccnc1-c1cn(C2CCNCC2)nn1 | 51.2
84 | Cc1ccc(CN2CC3(CCN(S(=O)(=O)c4ccccc4)C3)C2)o1 | 12.4
85 | NS(=O)(=O)c1cc(C(=O)N2CCCCC2)cs1 | 30.7
86 | CNc1nc(N2CCN(C3CCCCC3)C(CCO)C2)nc2c1CCC2 (stereo not given) | 12
87 | CC(C)OCCCNC(=O)CN1CCN(c2nccs2)CC1 | -20.5
88 | COCC1c2nnn(C)c2CCN1C(=O)Cc1ccccn1 (stereo not given) | -21.3
89 | c1cnnc(N2CCCC2CNc2ncnc3sccc23)c1 (stereo not given) | -19.6
90 | Cc1nn(C)cc1CN(C)C(=O)c1ccncc1 | 69.9
91 | Cc1ccc(N2CCO[C@@H]3CN(Cc4cccc(C)n4)CC[C@@H]3C2)nn1 | 52.3
92 | CCC(C(=O)NCc1cc(N2CCOCC2)ncn1)n1cccn1 (stereo not given) | 36.7
93 | Cc1cccc(C(=O)N2CCC(c3n[nH]c(C4CC4)n3)CC2)c1 | 44.1
94 | CN(C)C(=O)c1cnc2n1CCN(Cc1ccncc1)C2 | 24.1
95 | COCCN1C(=O)CCC12CCN(C(=O)NC(C)C)CC2 | -38.4
96 | CC(C)CC(=O)N1C[C@@H]2CCN(c3cnccn3)C[C@@H]2C1 | 3.81
97 | CC(NC(=O)NCCCn1cccn1)c1ccncc1 (stereo not given) | 36.3
98 | O=S(=O)(CC1CCCCO1)Nc1cnn(CC(F)F)c1 (stereo not given) | 9.76
99 | CCN1c2ccc(-c3cncn3CC(=O)NC(C)(C)C)cc2CC1C (stereo not given) | 59.3
100 | Cc1ccc(CN2CCN(C3CCCC3)CC2CCO)o1 (stereo not given) | 50.9
101 | COc1c(C2CCCN2CC(=O)Nc2ccncc2)c(C)nn1C (stereo not given) | 21.6
102 | Cc1noc(C)c1-c1cc(CC2CCN(C(=O)c3cc[nH]n3)C2)ncn1 (stereo not given) | 21.9
103 | CN(C)C(=O)[C@@H]1C[C@H]2OCC[C@H]2N(CCOc2ccc(Cl)cc2)C1 | -23.4
104 | O=C(CCC(F)(F)F)NCC1CCCS1 (stereo not given) | 31.5
105 | CC(CNC(=O)c1cnccn1)Oc1cccc(Br)c1 (stereo not given) | 10
